# Source: PubChem BioAssay (The Scripps Research Institute Molecular Screening Center)
# bovine MsrA act: bovine MsrA enzyme activators, primary screen, biochemical, absorbance, HTS; Methionine sulfoxide reductase A (Bos taurus); purified bovine MsrA, absorbance read-out; activation, % at 10.6 µM; 360,000 compounds, 0.3% hits; AID 602163, 2012; in the data active means activation above about 7.5%;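 further: 0% = vehicle and 100% = reference activator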
# MsrA inhibitor: bovine MsrA enzyme inhibitors, primary screen, biochemical, absorbance, HTS; 360,000 compounds, 0.75% hits; purified bovine MsrA, absorbance read-out; inhibition, % at 15.5 µM;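 further: 0% = vehicle wells with enzyme and 100% = reference inhibitor wells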
# rCAG binder: binders of r(CAG) RNA repeats, primary screen, biochemical, fluorescence; 370,000 compounds, 1.3% hits; r(CAG) RNA repeat, TO-PRO-1 dye displacement fluorescence; inhibition, % at 3 µM;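 active means inhibition above the plate cutoff, the mean of all test compounds on that plate plus 3 SD, cut at about 35% in these data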;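 further: 0% = DMSO alone and 100% = 100 µM mitoxantrone as full dye displacement; higher means more dye released from RNA so lower well fluorescence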
# HGIII-sPLA2 inh: human group III sPLA2 inhibitors, primary screen, biochemical, QFRET, BODIPY PC-A2 liposome substrate; Group 3 secretory phospholipase A2 (Homo sapiens), Q9NZ20; QFRET BODIPY PC-A2 liposome hydrolysis, fluorescence; inhibition, % at 12.2 µM; 370,000 compounds, 0.56% hits; AID 743126, 2013;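 active means inhibition above mean plus 3 SD of compounds lying within the high and low control bounds, cut at about 19% in these data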;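 further: 0% = median of test compound wells and 100% = no enzyme DMSO wells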
# Target sequence (Q9NZ20 whole entry, looked up): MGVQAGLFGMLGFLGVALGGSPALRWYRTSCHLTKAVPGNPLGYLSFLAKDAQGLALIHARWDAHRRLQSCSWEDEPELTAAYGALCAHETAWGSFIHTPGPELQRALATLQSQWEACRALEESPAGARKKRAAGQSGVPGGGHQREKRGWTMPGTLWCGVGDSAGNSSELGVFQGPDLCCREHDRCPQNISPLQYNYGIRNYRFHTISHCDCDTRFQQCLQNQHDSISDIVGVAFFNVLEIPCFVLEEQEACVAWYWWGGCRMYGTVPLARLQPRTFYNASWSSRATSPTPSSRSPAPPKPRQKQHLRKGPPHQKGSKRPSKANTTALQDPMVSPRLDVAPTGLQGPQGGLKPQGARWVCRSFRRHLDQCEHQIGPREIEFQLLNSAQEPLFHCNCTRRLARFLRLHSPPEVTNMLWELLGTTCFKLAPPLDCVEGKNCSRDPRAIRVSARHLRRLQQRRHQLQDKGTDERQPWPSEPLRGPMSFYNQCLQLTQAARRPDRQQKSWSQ
# MsrA inh confirm: bovine MsrA inhibitors, retest, confirmation, biochemical, absorbance, HTS; 2,300 compounds, 41% hits; shares compounds with MsrA inhibitor; purified bovine MsrA, absorbance read-out; inhibition, % at 15.5 µM;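 further: coupled to thioredoxin reductase with NADPH and selenocystamine and DMSO as substrate; 0% = vehicle only and 100% = full effect of reference inhibitor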
# Starred values were filed as active, the others as inactive; · = no result given. This is a sample that favours compounds with a hit; in the whole collection about 2.8% have one here. Unless noted, no stated cut-off is given here; in the data, active means inhibition above about 4.5%; inactive means the rest.
SMILES,bovine MsrA act,MsrA inhibitor,rCAG binder,HGIII-sPLA2 inh,MsrA inh confirm
O=C(Nc1ccc(Cl)cc1)Nc1ccc(S(=O)(=O)Nc2ncccn2)cc1,-1.8,1.7,13.1,-25.4,·
COc1cccc(C(C)(O)c2nc(-c3cccc(C(F)(F)F)c3)cs2)c1 (configuration not stated),-5.0,0.7,0.1,-12.5,·
CCCN1CCN(S(=O)(=O)c2c(C)[nH]c(C)c2C(=O)N2CCCCC2)CC1,-3.1,0.4,-1.4,3.7,·
Oc1cccc(/C=N/n2c(C3CCCCC3)n[nH]c2=S)c1,0.9,-1.3,9.4,-0.2,·
CSCc1c(C(=O)Nc2ccc3c(c2)OCO3)oc2ccccc12,-3.1,0.5,10.8,0.6,·
COCCCNc1nc2ccccc2nc1NS(=O)(=O)c1cccs1,-3.6,5.2*,19.1,-6.0,3.4
CCCN1C(=O)/C(=C/c2ccc(C)s2)NC1=S,-9.2,1.7,0.6,7.8,·
COc1ccc(N2C(=O)CC(N3CCN(c4ccc(S(=O)(=O)N5CCCC5)cc4)CC3)C2=O)cc1 (configuration not stated),-2.3,0.8,-1.0,5.9,·
CC(C)CC1C(=O)N(Cc2cn(CCC3OCCCO3)nn2)CCS(=O)(=O)N1Cc1ccc(-c2ccc(Cl)c(Cl)c2)cc1 (configuration not stated),-0.2,0.6,17.2,-45.0,·
Cc1ccc(C(=O)NNC(=O)CSc2nnc(C3CC3)n2C)cc1,-1.3,1.0,1.6,6.3,·
CC1(C)CC(N2CCN(Cc3ccccc3)CC2)=CC(=[N+]2CCCCC2)C1,-12.0,4.1,-6.4,3.8,·
Cc1nc2c(ccc3c2ccc2nc(C)sc23)s1,·,0.5,5.3,-3.2,·
COc1cc(OC)nc(NC(=O)COC(=O)c2cccc(Cl)c2)n1,-9.5,-0.4,1.4,-2.7,·
Cn1cccc1/C=N/NC(=O)c1cccs1,-5.3,6.5*,-0.2,10.8,5.3*
O=[N+]([O-])c1ccccc1S(=O)(=O)Nc1nc2ccccc2s1,-4.4,0.6,9.6,-5.9,·
O=C(N/N=C\c1cccs1)c1ccccc1-n1cccc1,-7.7,0.8,0.8,-8.2,·
CCOC(=O)c1cc2c(ccc3ccccc32)oc1=O,-2.5,20.0*,6.0,11.2,13.4*
O=c1cnn(-c2ccccc2)c(-c2ccccc2)c1,-4.5,12.5*,1.3,4.7,9.5*
COc1ccc(NC(=S)Nc2ccc(C)c(Cl)c2)cc1OC,-2.4,-1.3,0.6,1.0,·
CC1S/C(=N/N=C/c2cccs2)NC1=O (configuration not stated),-5.0,5.0*,-0.3,-4.0,4.4
CC(C)CCNC(=O)Cc1ccc(Nc2nc(=S)[nH]c3ccccc23)cc1,0.9,2.9,5.9,11.4,·
COc1cccc(/C=N/n2c(C3CCCCC3)n[nH]c2=S)c1,2.2,8.2*,3.3,11.5,6.5*
CCc1cc(S(=O)(=O)N2CCN(C(=O)c3ccco3)CC2)ccc1OC,-1.2,-0.8,-4.2,-4.3,·
COc1cc(NS(=O)(=O)c2ccc(NS(=O)(=O)c3ccc(C)cc3)cc2)nc(OC)n1,-1.8,0.0,11.7,-21.9,·
COc1ccc(N2CCN(C(=O)CC(NC(N)=O)c3cccc(Oc4ccccc4)c3)CC2)cc1 (configuration not stated),-1.0,-0.6,-4.7,-13.1,·
SMILES,bovine MsrA act,MsrA inhibitor,rCAG binder,HGIII-sPLA2 inh,MsrA inh confirm
Cn1c(=O)n(C)c2cc(/C=N/N=C3/NC(=O)C(CC(=O)O)S3)ccc21 (configuration not stated),-7.8,6.2*,0.6,3.3,6.7*
O=[N+]([O-])c1cc(-c2ccn[nH]2)ccc1Cl,-4.1,2.8,0.9,0.3,·
Cc1ccc(C(=O)N/N=C/c2ccc3c(c2)OCO3)o1,-7.0,5.8*,2.0,5.7,5.7*
Cc1oc2c(c1C(=O)N1CCC(C)CC1)C(=O)c1ccccc1C2=O,·,13.0*,3.4,-6.7,6.0*
Cc1c(C(=O)N2CCN(c3ccccc3)CC2)oc2c(Cl)cccc12,2.1,0.0,1.3,2.4,·
COc1cc(/C=C2/C(=O)N(c3ccc([N+](=O)[O-])cc3)N=C2N2CCOCC2)ccc1O,-2.6,4.7*,5.3,6.9,4.6*
O=C1C(Cl)=C(NCCCN2CCOCC2)C(=O)N1CCc1ccccc1,-0.5,26.9*,-2.7,-2.2,25.2*
CC(C)NC(=O)/C(C#N)=C/c1ccc2c(c1)OCCO2,-8.6,6.3*,2.0,5.5,4.1
CN(C)c1ccc(/C=N/NC(=O)c2ccc3c(c2)OCO3)cc1,-5.4,6.9*,-1.0,4.5,5.5*
COCCN1C[C@@H](CO)O[C@@H](n2cnc3c(N4CCOCC4)ncnc32)C1,-2.3,0.5,-0.8,0.6,·
CC1(C)CC(=O)C=C(Nc2ccc(S(N)(=O)=O)cc2)C1,-6.9,4.9*,-3.5,9.5,2.9
Cc1cc(C(=O)N/N=C/c2sc(N3CCOCC3)nc2-c2ccccc2)c(C)o1,-1.5,17.4*,9.1,-1.8,6.7*
COc1ccc(S(=O)(=O)N2CCCCCC2)cc1C(=O)N(C)Cc1ccccc1F,-2.6,0.3,-11.6,-7.5,·
COc1ccc(/C=N\NC(=O)/C(=C\Nc2nccc(C)n2)NC(=O)c2ccccc2)cc1,-2.4,8.2*,7.2,-0.8,7.7*
Cc1ccc(C2=NOC(C)(c3nnc(-c4ccc(F)cc4)o3)C2)cc1 (configuration not stated),-1.4,-0.2,-6.2,3.7,·
NS(=O)(=O)c1ccc(-c2ccc(C=O)o2)cc1,-12.2,4.7*,0.7,-1.2,3.0
CCOc1ccc2[nH]c(C(=O)N/N=C/c3cc(OC)c(OC)c(OC)c3)cc2c1,-4.5,5.4*,5.4,-10.5,4.8*
COC(=O)N/N=C/c1ccc(-c2ccc(C)c(Cl)c2)o1,-4.6,2.4,2.9,-4.1,·
O=C(N/N=C/c1ccc([N+](=O)[O-])s1)c1ccccc1,5.7,1.8,-0.9,-2.1,·
CC(=O)c1ccc(N2CCN(C(=O)c3ccc4c(c3)OCO4)CC2)cc1,-7.6,4.8*,-7.8,-0.6,4.0
COc1cccc(CC(=O)Nc2ccc(S(=O)(=O)N3CCOCC3)cc2)c1,-1.6,-0.7,3.5,-3.0,·
Cn1cc([N+](=O)[O-])c(C(=O)N/N=C/c2ccc3c(c2)OCO3)n1,-3.2,4.9*,1.1,7.6,2.6
Cc1nn(Cc2ccc(Cl)cc2)c(=O)n1N(C)c1ncc(C(F)(F)F)cc1Cl,-2.8,15.0*,-8.8,-5.2,12.7*
CCC1S/C(=N/N=C/c2cccs2)NC1=O (configuration not stated),-7.5,6.2*,-1.4,-2.6,5.5*
O=C(N/N=C/c1ccc(Br)s1)c1ccco1,-4.1,3.7,12.3,-5.9,·
c1ccc(-c2nnsc2Sc2ccccn2)cc1,3.2,5.8*,4.7,-2.9,3.9
CC(C)(C)OC(=O)N1CCC(c2cc(=O)n3[nH]cc(C(=O)Nc4ccc(F)c(Cl)c4)c3n2)CC1,0.8,1.5,9.6,1.7,·
Cc1ccc(/C=N\NC(=O)c2ccc3c(c2)OCO3)o1,-7.7,4.9*,0.5,5.5,5.4*
Nc1ccc(C(=O)N/N=C/c2sc(N3CCOCC3)nc2-c2ccccc2)cc1,-3.0,7.4*,0.3,8.5,3.7
C/C(=N\NC(=O)c1ccc(Cl)c(Cl)c1)c1ccc(Br)s1,-2.6,-0.8,-1.0,0.0,·
